73 compounds from PubChem BioAssay AID2330 (Broad Institute, 2010) can be followed below.

As a reminder, the inhibition is the drop in the measured response relative to a control, in per cent.

Among all 37,000 compounds or so, about 2,800 (7.6%) were called active. Not shown: some 1% with an inconclusive outcome. The sample holds actives, similar compounds and a random draw of the others, so the mix is not that of the screen. A number with no mark means an inactive call. No stated cut-off is given here; in the data, active means inhibition above about 80%; inconclusive means no clear call, values can overlap the other calls; inactive means below that.

A short description of the experiment: NOMO-1 AML cell viability reduction, primary screen, STK33 inhibitor project, CellTiter-Glo luminescence (AID 2330). Particulars: NOMO-1 AML viability, 72 h, hits give high values, concentration not given here.
For `COc1ccc(CN(C)C[C@@H]2Oc3ccc(NC(=O)NC(C)C)cc3C(=O)N([C@@H](C)CO)C[C@H]2C)cc1`, the inhibition was 11.8%.

In the case of `COc1ccc(S(=O)(=O)N(C)C[C@H]2Oc3ccc(NS(C)(=O)=O)cc3C(=O)N([C@H](C)CO)C[C@H]2C)cc1`, the inhibition was -0.557%.

Take `Cc1cc(C)n2nc(SCC(=O)Nc3ccccc3[N+](=O)[O-])nc2n1`: the inhibition is 4.39%.

With `CC(C)CC(C(=O)Nc1cccc([N+](=O)[O-])c1)N1C(=O)c2ccccc2C1=O` (stereo not drawn), the inhibition was 26.9%.

Take `NC(=O)CSc1nnc(-c2ccccc2F)n1-c1ccccc1`: the inhibition was 26.5%.

Turning to `Cc1ccc(OCC(=O)Nc2cccc(NC(=O)c3ccco3)c2)cc1C`, the inhibition is 30.6%.

In the case of `COc1ccccc1CCNC(=O)c1cnccn1`, the inhibition is 4.1%.

Regarding `COc1ccc(NC(=O)N(C)C[C@H]2Oc3ccc(NC(=O)NC(C)C)cc3CC(=O)N([C@H](C)CO)C[C@H]2C)cc1`, the inhibition is 3.6%.

For the compound `COc1ccccc1NC(=O)c1ccc(OCC(=O)O)cc1`, the inhibition is -18.7%.

With `COc1ccc(NC(=O)Nc2nn(Cc3ccc(Cl)cc3Cl)cc2Br)cc1OC`, the inhibition is 39.9%.

With `COc1ccc(S(=O)(=O)Nc2ccc3c(c2)C(=O)N([C@H](C)CO)C[C@H](C)[C@H](CN(C)Cc2ccc(C(F)(F)F)cc2)O3)cc1`, the inhibition is 51.7%.

`COc1ccc(OC)c(NC(=O)c2cnn(-c3ccccc3Cl)c2NC(=O)c2ccco2)c1`: the inhibition is 21.2%.

`C[C@@H]1CN([C@H](C)CO)C(=O)c2cc(NC(=O)Nc3ccc4c(c3)OCO4)ccc2O[C@@H]1CN(C)C(=O)Nc1ccc(F)cc1`: the inhibition is 33.1%.

Take `C[C@@H]1CN([C@H](C)CO)C(=O)c2cccc(NS(C)(=O)=O)c2O[C@@H]1CN(C)C(=O)Nc1cccc2ccccc12`: the inhibition was -9.1%.

In the case of `Cc1noc(C)c1NC(=O)Nc1cccc2c1O[C@@H](CN(C)CC1CCCCC1)[C@H](C)CN([C@@H](C)CO)C2=O`, the inhibition is -7.61%.

With `COC(=O)c1c(NC(=O)COc2ccc(C(C)C)c(C)c2)sc2c1CCC2`, the inhibition was -13.1%.

As to `CCn1c2ccccc2c2nnc(SCC(=O)O)nc21`, the inhibition was 11.8%.

Regarding `C[C@H](CO)N1C[C@H](C)[C@H](CN(C)CC2CC2)Oc2ccc(NS(=O)(=O)c3ccccc3)cc2CC1=O`, the inhibition is 20.8%.

`Cc1ccnc(NC(c2cccc([N+](=O)[O-])c2)c2ccc3ccc(C)nc3c2O)c1` (stereo not drawn): the inhibition is 101% (active).

Consider `C=CC(C)(O)CCC1(C)C2=C(C(OC(C)=O)C(OC(C)=O)C1C)C(C)(C)CCC2` (stereo not drawn), for which the inhibition is 115% (active).

On to `O=C(CSc1nc(O)cc(=O)n1-c1ccccc1F)Nc1ccc(Cl)cc1Cl`, for which the inhibition was 9.63%.

As for `Cc1ccccc1OCC(=O)Nc1cc(-c2nc3ccccc3s2)c(Cl)cc1Cl`, the inhibition was 6.92%.

As to `O=C(CC(=O)c1ccccc1O)c1ccccc1`, the inhibition was 42.5%.

In the case of `C[C@@H]1CN([C@@H](C)CO)C(=O)c2cccc(NC(=O)CCCCCC(=O)Nc3ccccc3N)c2O[C@@H]1CN(C)CC1CCCCC1`, the inhibition was 125% (active).

Take `C[C@H]1CN([C@@H](C)CO)C(=O)c2cc(NS(=O)(=O)c3ccccc3)ccc2O[C@@H]1CN(C)C(=O)NC1CCCCC1`: the inhibition was 13.9%.

Consider `C[C@H]1CN([C@@H](C)CO)C(=O)c2cc(NC(=O)C3CC3)ccc2O[C@@H]1CN(C)Cc1ccc(Oc2ccccc2)cc1`, for which the inhibition was 16.2%.

Consider `Cc1noc(C)c1NC(=O)Nc1ccc2c(c1)CC(=O)N([C@@H](C)CO)C[C@H](C)[C@@H](CN(C)CC1CCCCC1)O2`, for which the inhibition was 46.5%.

As for `CC1(C)CC[C@@]2(C(=O)O)C(C1)C1=CCC3[C@@]4(C)CC[C@H](O)C(C)(C)C4CC[C@@]3(C)[C@]1(C)C[C@H]2O` (stereo partly drawn), the inhibition is 108% (active).

With `C[C@@H]1CN([C@H](C)CO)C(=O)Cc2cc(NC(=O)Nc3cccc4ccccc34)ccc2O[C@@H]1CN(C)Cc1ccc(C(F)(F)F)cc1`, the inhibition was 105% (active).

For `C=CCNc1nc(C)nc(OC)n1`, the inhibition is -5.74%.

In the case of `C[C@@H]1CN([C@H](C)CO)C(=O)Cc2cc(NC(=O)Nc3ccc4c(c3)OCO4)ccc2O[C@@H]1CN(C)Cc1ccc(C(=O)Nc2ccccc2N)cc1`, the inhibition was 96.7% (active).

In the case of `COc1ccc(CN(C)C[C@H]2Oc3c(NC(=O)NC4CCCCC4)cccc3C(=O)N([C@@H](C)CO)C[C@@H]2C)cc1`, the inhibition was 48.8%.

In the case of `Cc1noc(C)c1S(=O)(=O)Nc1cccc2c1O[C@H](CN(C)Cc1ccc(C(F)(F)F)cc1)[C@H](C)CN([C@@H](C)CO)C2=O`, the inhibition was 11.5%.

For the compound `CC(C)(C)c1ccc(OCC(=O)NCc2ccccn2)c(Br)c1`, the inhibition was 43.9%.

As for `Cc1noc(C)c1NC(=O)Nc1ccc2c(c1)C(=O)N([C@@H](C)CO)C[C@@H](C)[C@@H](CN(C)CC1CCCCC1)O2`, the inhibition was -6.14%.

On to `Cc1ccc(S(=O)(=O)N(C)C[C@H]2Oc3ccc(NS(=O)(=O)c4ccccc4)cc3CC(=O)N([C@@H](C)CO)C[C@H]2C)cc1`, for which the inhibition was -0.416%.

`C[C@H]1CN([C@@H](C)CO)C(=O)Cc2cc(NC(=O)Nc3cccc4ccccc34)ccc2O[C@H]1CN(C)CC1CC1`: the inhibition was 26.7%.

Consider `C=CC1(C)C=C2CCC3C(C)(C)C(O[C@@H]4O[C@@H](CO)[C@H](O)[C@H]4O)CCC3(C)C2CC1O[C@@H]1O[C@H](C)[C@@H](OC)[C@H](O)[C@H]1O` (stereo partly drawn), for which the inhibition was 14%.

As for `CC(Sc1nc2ccccc2[nH]1)c1nc2ccccc2[nH]1` (stereo not drawn), the inhibition is 4.08%.

`COc1ccc(NC(=O)CN2CCN(S(=O)(=O)c3ccc4ccccc4c3)CC2)cc1`: the inhibition is 8.78%.

Take `O=C(CSc1nnc(-c2ccccc2Cl)n1-c1ccccc1)Nc1ccc([N+](=O)[O-])cc1`: the inhibition is 18.6%.

As to `COc1cc(C2c3c(cc(OC)c(O)c3OC)CC(CO[C@@H]3O[C@H](CO)[C@@H](O)[C@H](O)[C@H]3O)C2CO)cc(OC)c1O` (stereo partly drawn), the inhibition was -1.41%.

For the compound `C[C@H](CO)N1C[C@H](C)[C@H](CN(C)C(=O)Nc2ccccc2)Oc2c(NC(=O)Nc3ccc(C(F)(F)F)cc3)cccc2C1=O`, the inhibition was 96.2% (active).

Regarding `COc1ccc(CN(C)C[C@H]2Oc3c(NC(=O)C4CCCCC4)cccc3C(=O)N([C@@H](C)CO)C[C@H]2C)cc1`, the inhibition was 2.14%.

`CC(C)NC(=O)N(C)C[C@H]1Oc2ccc(NC(=O)CCCCCC(=O)Nc3ccccc3N)cc2CC(=O)N([C@@H](C)CO)C[C@H]1C`: the inhibition was 7.18%.

For `COc1ccc(C(C)=O)cc1CSc1nnc(-c2ccc(Br)cc2)n1-c1ccccc1`, the inhibition was 15.8%.

Turning to `CC(C)c1ccc(OCC(O)Cn2cnc3ccccc32)cc1` (stereo not drawn), the inhibition is 52%.

Turning to `Cc1ccc(CC2C(=O)N(c3cccc(C(F)(F)F)c3)C(=O)C2C)cc1` (stereo not drawn), the inhibition is 54.7%.

As for `COc1cc(-c2coc3cc(O[C@@H]4O[C@H](CO)[C@@H](O)[C@H](O)[C@H]4O)c(OC)c(O)c3c2=O)cc(O)c1OC`, the inhibition is -24%.

For `COc1ccc(NC(=O)Nc2ccc3c(c2)C(=O)N([C@H](C)CO)C[C@H](C)[C@@H](CN(C)C(=O)NC2CCCCC2)OCCCC[C@@H](C)O3)cc1`, the inhibition is -9.45%.

Consider `Cn1c(=O)c2c(nc(SCC(=O)O)n2Cc2ccc(F)cc2)n(C)c1=O`, for which the inhibition was 17.9%.

As to `C[C@H](CO)N1C[C@H](C)[C@H](CN(C)Cc2ccc(C(F)(F)F)cc2)Oc2ccc(NS(C)(=O)=O)cc2C1=O`, the inhibition was 3.14%.

For `COc1ccc(CN(C)C[C@H]2Oc3ccc(NS(=O)(=O)c4c(C)noc4C)cc3CC(=O)N([C@H](C)CO)C[C@H]2C)cc1`, the inhibition is 5.72%.

With `COc1ccccc1NC(=O)c1ccc(OCC(=O)Nc2ccccc2F)cc1`, the inhibition is 2.43%.

With `C[C@@H]1CN([C@H](C)CO)C(=O)c2cc(NC(=O)Nc3ccccc3)ccc2O[C@H]1CN(C)Cc1ccc(Cl)c(Cl)c1`, the inhibition was -8.23%.

`Cc1ccc(S(=O)(=O)N(C)C[C@@H]2Oc3ccc(NC(=O)Cn4cnnn4)cc3CC(=O)N([C@H](C)CO)C[C@H]2C)cc1`: the inhibition was -11.1%.

With `Cc1cc(C(=O)Nc2cccc3c2O[C@@H](CN(C)Cc2ccncc2)[C@@H](C)CN([C@@H](C)CO)C3=O)n(C)n1`, the inhibition was 19.4%.

Turning to `C[C@@H]1CN([C@H](C)CO)C(=O)c2cc(NC(=O)Nc3ccccc3)ccc2O[C@@H]1CN(C)Cc1ccc(Cl)c(Cl)c1`, the inhibition is 88.9% (active).

For `Cc1cccc(C)c1NC(=O)C(C)N(c1ccc(Cl)cc1)S(C)(=O)=O` (stereo not drawn), the inhibition was -16.6%.

As to `COc1ccc(OC)c(S(=O)(=O)N(C)CC(=O)Nc2cccc(Cl)c2C)c1`, the inhibition was -0.499%.

In the case of `O=C(Oc1ccccc1)c1cccc(COC(=O)c2cc3ccccc3oc2=O)c1`, the inhibition was 5.03%.

Take `C[C@@H]1CN([C@@H](C)CO)C(=O)c2cc(NS(=O)(=O)c3ccccc3)ccc2O[C@@H]1CN(C)Cc1ccc(C(=O)Nc2ccccc2N)cc1`: the inhibition is 110% (active).

Take `C[C@H](CO)N1C[C@H](C)[C@@H](CN(C)Cc2ccc3c(c2)OCO3)Oc2c(cccc2N(C)C)C1=O`: the inhibition was 21.9%.

For `C[C@@H]1CN([C@@H](C)CO)C(=O)c2cccc(NC(=O)c3ccncc3)c2O[C@H]1CN(C)S(=O)(=O)c1ccc(F)cc1`, the inhibition was 19.5%.

Turning to `N#Cc1cccc(CSc2nnc(CCCO)n2-c2ccccc2)c1`, the inhibition is -3.86%.

`CC[N+]1=C(C)C(C)(C)c2cc(-c3ccccc3)ccc21`: the inhibition is 123% (active).

With `C[C@H]1CN([C@@H](C)CO)C(=O)Cc2cc(NS(=O)(=O)c3cccs3)ccc2O[C@@H]1CN(C)Cc1ccc(Oc2ccccc2)cc1`, the inhibition is 78.4%.

For the compound `C[C@H]1CN([C@@H](C)CO)C(=O)Cc2cc(NC(=O)Nc3ccc(F)cc3)ccc2O[C@H]1CN(C)S(=O)(=O)c1ccccc1`, the inhibition is 108% (active).

With `CN1C(=O)C(Cc2ccccc2)(Cc2ccccc2)c2ccccc21`, the inhibition was 96.7% (active).

As for `O=C(/C=C/c1ccccc1)NCCCCNCCCNC(=O)/C=C/c1ccccc1`, the inhibition was 11.1%.

For the compound `Cc1ccc(Cl)cc1NC(=O)CN(c1cccc(Cl)c1C)S(C)(=O)=O`, the inhibition was 47.6%.

With `C[C@H](CO)N1C[C@H](C)[C@@H](CN(C)Cc2ccc(C(=O)Nc3ccccc3N)cc2)Oc2c(NC(=O)C3CC3)cccc2C1=O`, the inhibition was 106% (active).

Turning to `NC(=O)CSc1oc(-c2cccs2)nc1S(=O)(=O)c1ccccc1`, the inhibition was 11.4%.
